These results are taken from ChEMBL document CHEMBL1201862, “PubChem BioAssay data set” (2004).

Results with a measured potency or affinity are listed apart. A number with no mark means an inactive call. The rule behind the calls is not given here.

The experiment deals with T1, fMet-Leu-Phe receptor (Homo sapiens) (UniProt P21462).
T1 sequence (whole entry): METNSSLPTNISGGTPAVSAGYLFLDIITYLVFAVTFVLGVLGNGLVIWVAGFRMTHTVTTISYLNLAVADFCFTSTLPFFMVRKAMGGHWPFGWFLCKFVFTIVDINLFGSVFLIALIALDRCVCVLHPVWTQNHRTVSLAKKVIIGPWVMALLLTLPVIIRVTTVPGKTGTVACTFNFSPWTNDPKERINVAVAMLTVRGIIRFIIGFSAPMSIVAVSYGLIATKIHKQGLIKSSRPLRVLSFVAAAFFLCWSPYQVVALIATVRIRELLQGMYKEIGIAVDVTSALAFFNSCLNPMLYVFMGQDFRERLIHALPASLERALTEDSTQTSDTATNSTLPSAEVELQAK
Kind of experiment: human FPR1 ligand displacement potency – cell-based, flow cytometry, Ki from IC50, dose response (AID 724). Format: functional.
Take `COc1ccc(-c2c(C(F)(F)F)oc3cc(OC(=O)c4cccnc4)ccc3c2=O)cc1OC`: the KI MICROM is 8.9 µM (active). The same measure for `CCc1cc2c(=O)c(-c3nc4ccccc4n3C)c(C)oc2cc1OC(C)=O`: 0.3 µM (active).

Consider `O=C(Oc1ccc2c(=O)c(-c3ccccc3Cl)c(C(F)(F)F)oc2c1)c1cccs1`, for which the KI MICROM was 1.1 µM (active). The same measure for `COc1cccc(/C=C2/C(=O)NN(c3ccc(C)cc3)C2=O)c1`: more than 44.3 µM; for `CC(C)C(=O)N(Cc1ccco1)S(=O)(=O)c1cccc2cccnc12`: more than 44.3 µM; for `Cc1cccc(C2CC(=O)NC3=C2C(=O)CC(c2cccs2)C3)c1` (stereo not given): more than 44.3 µM. Under `O=C(Oc1ccc2c(=O)c(Oc3ccccc3Br)c(C(F)(F)F)oc2c1)c1cccs1` stands more than 44.3 µM; under `CCCC(=O)N(Cc1ccco1)S(=O)(=O)c1cccc2cccnc12`, more than 44.3 µM. In the case of `COc1cccc(-c2ccnc3[nH]n(-c4ccccc4)c(=O)c23)c1`, the KI MICROM was more than 44.3 µM. Under `COc1ccc(-c2c(C)nn3c(=O)c4c([nH]c23)CCCC4)cc1` stands more than 44.3 µM; under `COc1ccccc1-c1c(C(F)(F)F)oc2cc(OC(=O)c3ccco3)ccc2c1=O`, 1.1 µM (active); under `CCC(C)(C(=O)NC1CCCCC1)N(Cc1cccs1)C(C)=O` (stereo not given), more than 44.3 µM.

In the case of `O=C1CC(c2ccccc2C(F)(F)F)C2=C(CC(c3cccs3)CC2=O)N1` (stereo not given), the KI MICROM was more than 44.3 µM. Under `COc1ccc(OC)c(CNC(=O)Cn2c(=O)sc3ccccc32)c1` stands more than 44.3 µM.

As for `COc1ccc(-c2c(C(F)(F)F)oc3cc(OC(=O)c4ccco4)ccc3c2=O)cc1OC`, the KI MICROM was 3.3 µM (active). Under `COCCN1C(=O)C(O)=C(C(=O)c2ccccc2)C1c1ccccc1OC` (stereo not given) stands 12.4 µM; under `Cc1[nH]c2c(-c3ccc(Cl)cc3)c(C(F)(F)F)nn2c(=O)c1Cc1ccccc1`, 2.5 µM (active).

Take `Cc1cccc(C)c1NC(=O)C(NC(=O)Cc1cccs1)c1ccccc1` (stereo not given): the KI MICROM was more than 44.3 µM. In the case of `Cc1sc2c(c1C)c(=O)n(Cc1ccccc1)c(=O)n2Cc1ccccc1F`, the KI MICROM was more than 44.3 µM. For `COc1ccc(C2C(C(=O)N3CCCC(C)C3)c3ccccc3C(=O)N2C)cc1` (stereo not given), the KI MICROM was more than 44.3 µM.
